Bioassay records: PubChem BioAssay, National Center for Advancing Translational Sciences (NCATS)
Shown is part of a subset that was picked to be rich in hits.
TDP1 cell CPT: DT40-hTDP1 cell growth loss with CPT. chicken DT40 Tdp1-/-;hTDP1 cells + 20 nM CPT, ATP luminescence, 48 h. Potency, µM (doses to about 46.2 µM), without a hit: at the highest dose activity change, negative = growth inhibition, usual class: inhibitors. 420,000 tested, 12% active. AID 686979; also: potency is read from the fitted curve at half-maximal effect; nearly all actives have a fitted effect of over 55% in size
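Chicken DT40 Tdp1-/- cells complemented with human TDP1, 400 cells/well, exposed to compounds plus 20 nM camptothecin for at least 48 h at 37 C; viability read as ATP content by CellTiter-Glo luminescence.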
12-LOX inh: ALOX12 (human) lipoxygenase inhibition; P18054; purified 12hLO, xylenol orange hydroperoxide absorbance; Potency, µM (titrated, usually from 108 µM), inactives show at the highest dose activity change, negative = inhibition, most hits filed as inhibitors; 580,000 tested, 1.1% active; AID 1671190; also: potency is read from the fitted curve at half-maximal effect
Target sequence (P18054 whole entry, looked up): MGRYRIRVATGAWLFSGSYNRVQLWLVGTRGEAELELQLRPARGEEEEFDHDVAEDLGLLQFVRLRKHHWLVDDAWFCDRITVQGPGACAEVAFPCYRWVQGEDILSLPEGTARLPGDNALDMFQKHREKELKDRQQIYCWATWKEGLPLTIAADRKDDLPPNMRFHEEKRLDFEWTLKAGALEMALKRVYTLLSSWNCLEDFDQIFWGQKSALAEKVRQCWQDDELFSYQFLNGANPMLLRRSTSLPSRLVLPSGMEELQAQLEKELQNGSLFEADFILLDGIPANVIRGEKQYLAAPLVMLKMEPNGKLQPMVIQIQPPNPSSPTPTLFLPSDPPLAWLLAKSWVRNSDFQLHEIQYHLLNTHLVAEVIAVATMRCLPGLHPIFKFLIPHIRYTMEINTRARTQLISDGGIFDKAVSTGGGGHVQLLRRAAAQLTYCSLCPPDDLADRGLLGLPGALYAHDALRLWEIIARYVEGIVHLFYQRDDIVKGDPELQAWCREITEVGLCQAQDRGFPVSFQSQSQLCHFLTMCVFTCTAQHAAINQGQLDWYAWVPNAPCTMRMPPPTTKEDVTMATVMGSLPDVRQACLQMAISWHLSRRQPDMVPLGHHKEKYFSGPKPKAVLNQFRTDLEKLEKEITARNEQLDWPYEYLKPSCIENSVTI
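Purified human 12hLO (150 nM final) in 25 mM Hepes, 0.01% Triton X-100, pH 7.0 was preincubated 15 min at room temperature with compound. Then 40 uM arachidonic acid was added, 30 min. Hydroperoxide was read by Fe-XO absorbance ratio 573/405 nm.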
HT1080-NT tox: kills 2HG-producing HT-1080-NT fibrosarcoma cells. 360,000 tested, 1.6% active. Potency, µM (series often up to 46.1 µM), for inactives: at the highest dose activity, negative = less viability, usual class: cytotoxic. HT-1080-NT fibrosarcoma viability, CellTiter-Glo ATP luminescence, 48 h. AID 686970;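 also: NT is the 2HG producing partner of a matched IDH1 knockdown line; potency is read from the fitted curve at half-maximal effect; 0% = DMSO-treated cells and -100% = media-only wells without cells; nearly all actives have a fitted effect of over 55% in size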
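750 cells/well, RPMI + 5% FBS; 2 h settle, compound pin-transfer, 48 h at 37 degrees C. CellTiter-Glo 10 min RT, luminescence. Normalized to DMSO and media-only wells.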
HT1080 IDH1KD tx: toxicity to HT-1080 IDH1 knockdown cells (counter line). HT-1080 IDH1 knockdown viability, ATP luminescence, 48 h. Potency, µM (highest dose often 46.1 µM), for inactives: at the highest dose activity, negative = toxicity, actives largely listed as cytotoxic. 360,000 tested, 2% active. AID 686971;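 also: potency is read from the fitted curve at half-maximal effect; 0% = DMSO wells and -100% = cell-free medium wells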
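HT-1080-IDH1KD cells (IDH1 knocked down), 750/well in RPMI with 5% FBS, treated with compound 48 h at 37 degrees C. Viability by CellTiter-Glo luminescence, normalised to DMSO and no-cell wells; concentration-response curves classed.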
IL-1B inflam inh: inhibitors of inflammasome signaling (IL-1 beta secretion). 360,000 tested, 4.7% active. activity change, % at 57.5 µM. THP-1 LPS/ATP IL-1B secretion, AlphaLISA, 16 h; hits give low values; in the data active = activity change below about -50%; inconclusive = mostly about -30% to -49%
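THP-1 cells pretreated 1 hr with compounds (up to 57.5 uM final), then stimulated with LPS (250 ng/mL final) plus ATP (1.25 mM final); secreted IL-1B measured by AlphaLISA after 16 hr, decreased signal indicating inhibition.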
DT40 TDP1 no CPT: qHTS for Inhibitors of human tyrosyl-DNA phosphodiesterase 1 (TDP1): qHTS in cells in absence of CPT; DT40 Tdp1-/- hTDP1 cells, no CPT, ATP luminescence, 48 h; Potency, µM (doses to about 46.2 µM), for inactives: top-dose activity change, negative = growth inhibition, hits mostly inhibitors; 420,000 tested, 15% active; AID 686978, 2013; also: potency is read from the fitted curve at half-maximal effect; nearly all actives have a fitted effect of over 55% in size
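Luminescent ATP content (CellTiter-Glo) served as the growth readout. Knockout chicken DT40 cells expressing human TDP1 were exposed to compounds without camptothecin for a minimum 48 hr at 37 °C.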
Active calls of the source: *; [ ] = remark or other dose. Unless noted, calls follow the shape of the dose curve; as a rule, active = well fitted curve in the direction sought with a large enough effect; inconclusive = small, poorly fitted or top-dose-only effect, or another doubt; inactive = no such curve, though single readings can be large; an effect the other way counts as inactive or inconclusive. Unless noted, % is scaled to controls: 0 for no effect and ±100 for the full control effect.

How did CCC(=O)Nc1sc2c(c1C#N)CCC(C(C)(C)CC)C2 (stereo not drawn) do in these assays?
12-LOX inh: 10%

What do the screens show for `S=C(NCCCc1cnc[nH]1)NCCCN(Cc1ccc(Cl)cc1)c1ccc(Br)cc1`?
TDP1 cell CPT: 13µM*; DT40 TDP1 no CPT: -95%

What do the screens show for `Cn1c(C(=O)N2CCN(c3ncccn3)CC2)cc2c(=O)n(C)c3ccccc3c21`?
TDP1 cell CPT: inconclusive; 12-LOX inh: -15%; HT1080-NT tox: 3%; HT1080 IDH1KD tx: 7%; IL-1B inflam inh: -9; DT40 TDP1 no CPT: 21µM*

What do the screens show for `Cc1nc(C)c(-c2csc(Nc3ccc(O)cc3C)n2)s1`?
TDP1 cell CPT: 16µM*; 12-LOX inh: inconclusive; HT1080-NT tox: 3%; HT1080 IDH1KD tx: 7%; IL-1B inflam inh: -6; DT40 TDP1 no CPT: 5.8µM*

Results for Cc1cc(=O)[nH]c(N/N=C/c2ccc(C)o2)n1 ?
TDP1 cell CPT: -19%; 12-LOX inh: 15%; HT1080-NT tox: 9%; HT1080 IDH1KD tx: 23%; IL-1B inflam inh: 20; DT40 TDP1 no CPT: -16%

Results for CN1CCCC2(CCN(C(=O)CCc3ccc(Cl)cc3)C2)C1=O (stereo not drawn) ?
12-LOX inh: 13%

How did CCCCNC(=S)NCC(c1ccccc1)c1c[nH]c2ccccc12 (stereo not drawn) do in these assays?
TDP1 cell CPT: 12%; 12-LOX inh: 45µM*; HT1080-NT tox: inconclusive; HT1080 IDH1KD tx: inconclusive; IL-1B inflam inh: -19; DT40 TDP1 no CPT: inconclusive

How did O=C(Nc1ccc(N2CCCCC2)cc1)c1ccccn1 do in these assays?
TDP1 cell CPT: 16µM*; HT1080-NT tox: 9.2µM*; HT1080 IDH1KD tx: 10µM*; IL-1B inflam inh: -3; DT40 TDP1 no CPT: 10µM*

What do the screens show for `COC(=O)[C@@H]1Cc2ncn(Cc3ccc(OC)cc3)c2CN1Cc1ccc(OC)cc1`?
12-LOX inh: 126%[176 µM]

How did Cc1ccc2nc(-c3ccc(Cl)cc3)c(CC3CCCCC3)n2c1 do in these assays?
TDP1 cell CPT: inconclusive; 12-LOX inh: inconclusive; HT1080-NT tox: inconclusive; HT1080 IDH1KD tx: inconclusive; IL-1B inflam inh: -3; DT40 TDP1 no CPT: inconclusive

What do the screens show for `Cc1noc(-c2cn(C3CCN(C(=O)Cc4ccc(Br)cc4)CC3)nn2)n1`?
12-LOX inh: 13%

How did Cc1cc2nc(-c3ccc(SCC(=O)N4CCOCC4)nc3)[nH]c2cc1C do in these assays?
TDP1 cell CPT: 26µM*; 12-LOX inh: -15%; HT1080-NT tox: inconclusive; HT1080 IDH1KD tx: inconclusive; IL-1B inflam inh: inconclusive; DT40 TDP1 no CPT: inconclusive

How did Cc1ccccc1COc1ccc(/C=N/NC(=O)c2nnn(-c3nonc3N)c2CN2CCC(C)CC2)cc1 do in these assays?
TDP1 cell CPT: 10µM*; 12-LOX inh: 7%; HT1080-NT tox: -18%; HT1080 IDH1KD tx: -2%; IL-1B inflam inh: inconclusive; DT40 TDP1 no CPT: 3.3µM*

Results for CCCCCCCCN1C(=O)[C@H](CC(=O)NCc2ccccc2)C[C@@]2(C(=O)OC)CC(C)(C)CC=C12 ?
TDP1 cell CPT: 3.7µM*; 12-LOX inh: -13%; HT1080-NT tox: inconclusive; HT1080 IDH1KD tx: inconclusive; IL-1B inflam inh: -26; DT40 TDP1 no CPT: 5.2µM*

How did O=C(O)COc1ccccc1/C=N/NC(=O)CSc1nnc(SCc2ccc(Cl)cc2)s1 do in these assays?
TDP1 cell CPT: -23%; 12-LOX inh: -25%; HT1080-NT tox: -14%; HT1080 IDH1KD tx: -1%; IL-1B inflam inh: 13; DT40 TDP1 no CPT: -14%

What do the screens show for `COC(=O)[C@@H]1CCCN1C(=O)CCc1nnc(CCc2c[nH]c3ccccc23)o1`?
TDP1 cell CPT: inconclusive; 12-LOX inh: 0%; HT1080-NT tox: -15%; HT1080 IDH1KD tx: -4%; IL-1B inflam inh: -105*; DT40 TDP1 no CPT: inconclusive

Results for N#CC1=C(N)Oc2n[nH]c(-c3ccccc3)c2C1c1ccsc1 (stereo not drawn) ?
TDP1 cell CPT: inconclusive; 12-LOX inh: 151%; HT1080-NT tox: -2%; HT1080 IDH1KD tx: -2%; IL-1B inflam inh: 40; DT40 TDP1 no CPT: 12µM*

Results for CC(C)=CCC/C(C)=C/Cc1c(O)ccc(C(=O)/C=C/c2ccc(O)cc2)c1O ?
TDP1 cell CPT: inconclusive; 12-LOX inh: 1%; HT1080-NT tox: inconclusive; HT1080 IDH1KD tx: -26%; IL-1B inflam inh: -80*; DT40 TDP1 no CPT: 21µM*

What do the screens show for `CCCCn1cnc2c1c(=O)[nH]c(=O)n2CCC`?
12-LOX inh: -24%

Results for N#Cc1cccc(NC(=O)c2cc(C3CCCCN3S(=O)(=O)c3cccc4cccnc34)on2)c1 (stereo not drawn) ?
TDP1 cell CPT: inconclusive; 12-LOX inh: -29%; HT1080-NT tox: 0%; HT1080 IDH1KD tx: -9%; IL-1B inflam inh: -1; DT40 TDP1 no CPT: 18µM*

What do the screens show for `Cc1ccc(/C=C(\C#N)c2nc(-c3cc4c(ccc5ccccc54)oc3=O)cs2)cc1`?
TDP1 cell CPT: 3%; 12-LOX inh: 4%; DT40 TDP1 no CPT: -8%

How did O=C(Nc1ccc(OC(F)F)cc1)c1nc(S(=O)(=O)Cc2ccccc2F)ncc1Cl do in these assays?
TDP1 cell CPT: 0.45µM*; 12-LOX inh: inconclusive; DT40 TDP1 no CPT: 1µM*

Results for O=C(CN1CCOCC1)N1CC2CC(C1)[C@H]1CCCC(=O)N1C2 (stereo partly drawn) ?
12-LOX inh: 16%
